# Laboratory results published in PubChem BioAssay (Tox21).
# A number with no mark means an inactive call. Records with an inconclusive call do not appear. A call without a number means that no potency is given here. The source made the active and inactive calls. The call rests on the fitted dose curve.
# How the values were obtained:
# [1] = target: Acetylcholinesterase (Homo sapiens) (UniProt P22303); assay: Acetylcholinesterase (AChE) small molecule antagonists: colormetric cell-based qHTS assay (AID 1347395); further: nearly all actives have a fitted effect of over 30% in size; further: potency means the concentration at half of the fitted maximal effect
# Chain of Acetylcholinesterase (Homo sapiens) (P22303 whole entry, looked up): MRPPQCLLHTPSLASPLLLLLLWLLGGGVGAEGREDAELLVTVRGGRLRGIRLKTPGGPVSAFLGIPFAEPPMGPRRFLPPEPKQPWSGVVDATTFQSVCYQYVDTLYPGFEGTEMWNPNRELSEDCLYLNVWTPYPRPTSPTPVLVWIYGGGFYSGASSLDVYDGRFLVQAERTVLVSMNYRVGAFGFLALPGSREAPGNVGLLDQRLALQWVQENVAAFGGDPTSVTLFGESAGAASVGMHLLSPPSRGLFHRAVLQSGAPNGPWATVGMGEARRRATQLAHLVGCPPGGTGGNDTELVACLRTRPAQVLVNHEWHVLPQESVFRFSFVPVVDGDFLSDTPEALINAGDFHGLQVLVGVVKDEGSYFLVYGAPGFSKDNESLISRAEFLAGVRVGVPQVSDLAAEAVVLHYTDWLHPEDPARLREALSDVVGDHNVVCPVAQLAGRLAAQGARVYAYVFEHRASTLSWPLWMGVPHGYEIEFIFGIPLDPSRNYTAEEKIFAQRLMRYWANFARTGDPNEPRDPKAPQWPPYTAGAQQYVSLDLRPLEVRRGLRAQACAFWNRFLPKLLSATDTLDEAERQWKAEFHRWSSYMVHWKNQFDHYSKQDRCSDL
# Summary of the method: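 In this cell-based qHTS, attached SH-SY5Y cells were treated with test chemicals for 30 min, after which acetylthiocholine hydrolysis was followed by DTNB colour development over 90 min at 37 C.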
# [2] = target: Acetylcholinesterase (Homo sapiens) (UniProt P22303); assay: Acetylcholinesterase (AChE) small molecule antagonists: enzyme-based qHTS assay (AID 1347397); settings: Potency: AChE enzyme activity inhibition; outcome: AChE enzyme activity inhibition; further: nearly all actives have a fitted effect of over 55% in size
# Summary of the method: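 Absorbance-based detection of thiocholine with DTNB served as the read-out. Recombinant human AChE was exposed to compound for 30 min at RT before a 10 min RT incubation with acetylthiocholine.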
# [3] = target: Acetylcholinesterase (Homo sapiens) (UniProt P22303); assay: Acetylcholinesterase (AChE) small molecule antagonists: fluorescence cell-based qHTS assay (AID 1347398); settings: Potency: AChE activity; outcome: AChE activity; further: nearly all actives have a fitted effect of over 50% in size; further: potency means the concentration at half of the fitted maximal effect
# Summary of the method: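 Fluorimetric cell-based assay: intact SH-SY5Y cells, 30 min compound preincubation at 37 C, acetylthiocholine substrate with thiol probe Thiolite Green, 40 min RT development, fluorescence 490/520 nm.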
# [4] = target: Acetylcholinesterase (Homo sapiens) (UniProt P22303); assay: Acetylcholinesterase (AChE) small molecule antagonists: enzyme-based qHTS assay with human liver microsomes (AID 1347399); settings: Potency: qHTS inhibition; outcome: qHTS inhibition; further: nearly all actives have a fitted effect of over 60% in size
# Summary of the method: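 Recombinant human AChE (50 mU/mL in the enzyme mix) and human liver microsomes (0.25 mg/mL final) were preincubated with compound and NADPH (0.25 mg/mL final) for 30 min at 37 C. Acetylthiocholine/DTNB was then added; thiocholine was read colorimetrically after 10 min at room temperature.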
SMILES,Potency [1],Potency [2],Potency [3],Potency [4],"activity, negative = inhibition [1]","activity change, negative = inhibition [2]","activity change, negative = inhibition [3]","activity change, negative = inhibition [4]"
CCCCCCCCC,inactive,inactive,inactive,inactive,,,,
O=C(O)c1ccc(OCCCOc2ccc(C(=O)O)cc2)cc1,inactive,inactive,inactive,inactive,,,,
NCCCN(CCO)CCO,inactive,inactive,inactive,inactive,,,,
C=C(C)C(=O)OCCOP(=O)(O)O,inactive,inactive,inactive,inactive,,,,
CSc1cnccn1,inactive,inactive,inactive,inactive,,,,
NCc1ccccc1Sc1ccccc1CO,inactive,inactive,inactive,inactive,,,,
Brc1ccccn1,inactive,inactive,inactive,inactive,,,,
OCCN1C[C@H](O)[C@@H](O)[C@H](O)[C@H]1CO,inactive,inactive,inactive,inactive,,,,
Nc1ccc(S(=O)(=O)Nc2nccs2)cc1,inactive,inactive,inactive,inactive,,,,
Cc1ccccc1S(N)(=O)=O,inactive,inactive,inactive,inactive,,,,
CCCCOCCOCCOC(=O)CCCCC(=O)OCCOCCOCCCC,inactive,inactive,inactive,inactive,,,,
O=C=Nc1ccc(Cl)c(Cl)c1,inactive,inactive,inactive,inactive,,,,
CCCO[Si](OCCC)(OCCC)OCCC,inactive,inactive,inactive,inactive,,,,
CC(C)OC(=O)CCC(=O)OC(C)C,inactive,inactive,inactive,inactive,,,,
C[N+](C)(C)CC(O)CCl (stereo not given),inactive,inactive,inactive,inactive,,,,
CCO[Si](C)(CCCOCC1CO1)OCC (stereo not given),inactive,inactive,inactive,inactive,,,,
CC12CCCC=C1C(=O)OC2=O (stereo not given),inactive,inactive,inactive,inactive,,,,
O=C=NCc1cccc(CN=C=O)c1,,,,,-0.545% [at 23.6 µM],0.393% [at 23.6 µM],-0.0492% [at 23.8 µM],0.648% [at 23.6 µM]
CCCC(C)CC (stereo not given),inactive,inactive,inactive,inactive,,,,
CC(C)(c1ccc(Oc2ccc(N)cc2)cc1)c1ccc(Oc2ccc(N)cc2)cc1,inactive,inactive,inactive,inactive,,,,

SMILES,Potency [1],Potency [2],Potency [3],Potency [4],"activity, negative = inhibition [1]","activity change, negative = inhibition [2]","activity change, negative = inhibition [3]","activity change, negative = inhibition [4]"
COC(=O)C1=C(C)NC(C)=C(C(=O)OCCc2ccc(N3CCN(C(c4ccccc4)c4ccccc4)CC3)cc2)C1c1cccc([N+](=O)[O-])c1 (stereo not given),inactive,inactive,inactive,inactive,,,,
Cc1cc(C)c(C)cc1C,inactive,inactive,inactive,inactive,,,,
COc1cccc2sc(N)nc12,inactive,inactive,inactive,inactive,,,,
NC[C@H]1O[C@H](O[C@H]2[C@H](O)[C@@H](O[C@H]3O[C@H](CO)[C@@H](O)[C@H](N)[C@H]3O)[C@H](N)C[C@@H]2N)[C@H](N)[C@@H](O)[C@@H]1O,,,,,1.64% [at 23.6 µM],0.27% [at 23.6 µM],4.18% [at 23.8 µM],3.75% [at 23.6 µM]
CCCCCCC1CCCC(=O)O1 (stereo not given),inactive,inactive,inactive,inactive,,,,
CC(C)n1nc(-c2cc3cc(O)ccc3[nH]2)c2c(N)ncnc21,inactive,inactive,inactive,inactive,,,,
CCCCCCC(O)CCCCCCCCCCC(=O)O (stereo not given),inactive,inactive,inactive,inactive,,,,
CC(CC=O)c1ccccc1 (stereo not given),inactive,inactive,inactive,inactive,,,,
CCCCNc1ccc(NCCCC)c2c1C(=O)c1ccccc1C2=O,,,,,-1.89% [at 23.6 µM],-0.954% [at 23.6 µM],1.62% [at 23.8 µM],-2.27% [at 23.6 µM]
[Cl][Bi]([Cl])([c]1ccccc1)([c]1ccccc1)[c]1ccccc1,inactive,inactive,inactive,inactive,,,,
CC1=C(C/C=C(\C)CCC[C@H](C)CCC[C@H](C)CCCC(C)C)C(=O)c2ccccc2C1=O,inactive,inactive,inactive,inactive,,,,
CCN(C=O)CC,inactive,inactive,inactive,inactive,,,,
Cc1ccc(O)c(-n2nc3ccccc3n2)c1,inactive,inactive,inactive,inactive,,,,
CC1(C)S[C@@H]2[C@H](NC(=O)[C@H](N)c3ccccc3)C(=O)N2[C@H]1C(=O)O,inactive,inactive,inactive,inactive,,,,
COc1cc(C)ccc1O,inactive,inactive,inactive,inactive,,,,
COc1ccc(/C=N/NC(=O)c2ccncc2)cc1OC,inactive,inactive,inactive,inactive,,,,
CCc1c(C(=O)O)c(=O)cnn1-c1ccc(Cl)cc1,inactive,inactive,inactive,inactive,,,,
O=C1NC(=O)c2ccccc21,inactive,inactive,inactive,inactive,,,,
Cc1cc(C)cc(OCC2CNC(=O)O2)c1 (stereo not given),inactive,inactive,inactive,inactive,,,,
Cc1cc(C(=O)O)ccc1[N+](=O)[O-],inactive,inactive,inactive,inactive,,,,

SMILES,Potency [1],Potency [2],Potency [3],Potency [4],"activity, negative = inhibition [1]","activity change, negative = inhibition [2]","activity change, negative = inhibition [3]","activity change, negative = inhibition [4]"
N#Cc1ccccc1C#N,inactive,inactive,inactive,inactive,,,,
CCn1cc(C(=O)O)c(=O)c2cc3c(cc21)OCO3,inactive,inactive,inactive,inactive,,,,
CC(C)CC(=O)O,inactive,inactive,inactive,inactive,,,,
O=C(O)CCCCCCCCC(=O)O,inactive,inactive,inactive,inactive,,,,
O=[N+]([O-])c1ccc(F)cc1F,inactive,inactive,inactive,inactive,,,,
C=COCCOCCOC=C,inactive,inactive,inactive,inactive,,,,
CC1CC(OC(=O)c2ccccc2O)CC(C)(C)C1 (stereo not given),inactive,inactive,inactive,inactive,,,,
Nc1ccccc1N,inactive,inactive,inactive,inactive,,,,
Cc1ccc(S(=O)(=O)NC(=O)NN2CC3CCCC3C2)cc1 (stereo not given),inactive,inactive,inactive,inactive,,,,
CCCCCCCCCCCCCCCCCCN(C)C,inactive,inactive,inactive,inactive,,,,
N[C@@H](C(=O)N[C@@H]1C(=O)N2C(C(=O)O)=C(Cl)CS[C@H]12)c1ccccc1,,,,,-0.844% [at 10.5 µM],-0.554% [at 10.5 µM],7.33% [at 10.5 µM],-5.46% [at 10.5 µM]
O=C1OC2(c3ccc(O)cc3Oc3cc(O)ccc32)c2ccccc21,inactive,inactive,inactive,inactive,,,,
CN(C)c1ccc(N=NS(=O)(=O)O)cc1,inactive,inactive,inactive,inactive,,,,
CC(=O)Nc1ccc2c(c1)Cc1cc(NC(C)=O)ccc1-2,inactive,inactive,inactive,inactive,,,,
CCCCCCCCCC,inactive,inactive,inactive,inactive,,,,
CN1CCN(N)CC1,inactive,inactive,inactive,inactive,,,,
Cc1c(Cl)c(=O)oc2cc(O)ccc12,35.6 µM (active),inactive,71 µM (active),inactive,,,,
O=C(CCCCC(=O)Nc1c(I)cc(I)c(C(=O)O)c1I)Nc1c(I)cc(I)c(C(=O)O)c1I,inactive,inactive,inactive,inactive,,,,
Cc1cccc(OCCOc2cccc(C)c2)c1,inactive,inactive,inactive,inactive,,,,
CCc1ccc(C)cc1,inactive,inactive,inactive,inactive,,,,
